High-throughput results: PubChem, several laboratories
Only some compounds are listed: those with a hit (about 1.5% of all), similar ones and a draw of the others.
CRFBP-R2 block: antagonists of CRF-BP/CRF-R2 complex, primary screen, cell-based, HEK293, calcium dye fluorescence, uHTS; 0.59% of 350,000 active; CRF-induced calcium fluorescence; inhibition, % at 11.8 µM;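 active = inhibition of the ligand-induced calcium signal above about 50% at the single tested concentration, limit read from the data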
CRFR2-BP ag: agonists of CRF-BP/CRF-R2 complex, primary screen, cell-based, HEK293, calcium dye fluorescence, uHTS; AID 588473, 2011; 0.46% of 350,000 active; activation, % at 13.2 µM; calcium dye fluorescence (FLIPR); percent of saturating CRF peptide response; CRF-binding protein / CRF receptor 2 complex (human);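 active = activation of at least 50%, plus an integration ratio under a set limit after plate pattern correction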
NTR1 ag: agonists of human NTR1, primary screen, imaging, U2OS cells, beta-arrestin-GFP, high content; NTR1-U2OS beta-arrestin-GFP spot imaging, agonist mode; Neurotensin receptor type 1 (Homo sapiens), P30989; activation, % at 20 µM; 0.17% of 330,000 active;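 active = activation at or above 40% of the spot to cytoplasm intensity ratio, with at least 20 cells analyzed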
Target sequence (P30989 whole entry, looked up): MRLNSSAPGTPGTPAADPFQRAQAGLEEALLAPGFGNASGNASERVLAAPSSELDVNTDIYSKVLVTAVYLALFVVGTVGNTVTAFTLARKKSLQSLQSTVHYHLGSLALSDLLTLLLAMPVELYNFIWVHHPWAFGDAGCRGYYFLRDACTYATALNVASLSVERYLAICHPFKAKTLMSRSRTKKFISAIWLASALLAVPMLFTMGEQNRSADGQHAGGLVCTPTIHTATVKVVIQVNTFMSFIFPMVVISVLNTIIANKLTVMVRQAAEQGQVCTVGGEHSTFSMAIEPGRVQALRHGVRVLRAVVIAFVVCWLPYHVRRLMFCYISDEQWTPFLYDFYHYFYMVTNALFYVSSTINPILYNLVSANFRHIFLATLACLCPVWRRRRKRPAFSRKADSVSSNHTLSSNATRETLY
V-ATPase pH: regulators of yeast V-ATPase proton pumping, primary screen, pHLuorin cytosolic pH fluorescence; S. cerevisiae; response, % at 10 µM; 0.37% of 350,000 active; AID 504577, 2011; in the data active = response mostly above about 7.3%, no sharp cut-off; inactive = mostly below about 5.4%; note: actives read high
Of the large screens only hits and unclear results are named; the others gave an inactive call.

COc1ccc(C2CC(c3ccc(Br)cc3)=NN2C(=O)CCC(=O)O)cc1OC (stereo unspecified)	CRFBP-R2 block 56
CC(C)C1OC2(C)OC(=N)C1(C#N)C(C#N)(C#N)C2c1ccccc1 (stereo unspecified)	CRFR2-BP ag 62.5
O=C(OCCN1C(=O)c2cccc3c(N4CCOCC4)ccc(c23)C1=O)c1cccc(Cl)c1	CRFR2-BP ag 175.2 (no result: NTR1 ag, V-ATPase pH)
COc1ccc2nc(C)cc(N/N=C/c3cccc(OC)c3O)c2c1	NTR1 ag 41
Cc1ccc(/C(=N\O)c2oc3c(C)c4oc(=O)cc(C)c4cc3c2C)cc1	none
CC(C)Cn1cnc2c(SCc3ccccc3)nc(N)nc21	CRFBP-R2 block 68 (no result: NTR1 ag)
CCCCSCCCNC(=O)Nc1ccc(CC)cc1	none
COc1ccc(N(CC(=O)N/N=C/c2ccco2)S(=O)(=O)c2ccccc2)cc1Cl	none
CC1C/C(=C/c2ccncc2)C(=O)/C(=C/c2ccncc2)C1 (stereo unspecified)	none
COC(=O)c1ccc(CSc2nc3ccccc3c(=O)n2-c2ccccc2)o1	CRFBP-R2 block 53
Cc1cc(S(=O)(=O)c2ccc([N+](=O)[O-])cn2)ccc1Br	V-ATPase pH 8.7
CCCNc1ncnc2c1cnn2C1CCCCO1 (stereo unspecified)	none (no result: NTR1 ag)
COc1ccc(N2C(=O)CSC23C(=O)N2CCCc4cccc3c42)cc1 (stereo unspecified)	none
COc1ccc(-n2c(O)c(/C=N/Nc3nc(C)cc(C)n3)c3ccccc3c2=O)cc1OC	none
O=C(NC(CO)(CO)CO)c1coc(=O)c(Br)c1	none
CN1CCS/C1=C\C=C1/SC(=S)N(CC(=O)O)C1=O	CRFR2-BP ag 107 (no result: NTR1 ag)
O=C(OCCN1C(=O)c2cccc3c(N4CCOCC4)ccc(c23)C1=O)c1ccc(Cl)cc1Cl	CRFR2-BP ag 176.0 (no result: NTR1 ag)
C=CCc1cccc2cc(C(=O)Nc3ccc(S(=O)(=O)Nc4nnc(CC)s4)cc3)c(=O)oc12	CRFBP-R2 block 61 (no result: NTR1 ag)
Cc1ccsc1/C=C1/NC(=O)N(Cc2ccc(F)cc2)C1=O	none
O=c1ccn([C@@H]2O[C@H](CNCC3=Cc4cc(O)ccc4OC3)[C@@H](O)[C@H]2O)c(=O)[nH]1	none (no result: NTR1 ag)
CCN(CC)c1ccc(/C=C2\C(=O)c3ccc(C(=O)O)cc3C2=O)cc1	CRFR2-BP ag 247.9 (no result: NTR1 ag)
O=C1NCN(c2ccccc2)C12CCN(CCCC(c1ccc(F)cc1)c1ccc(F)cc1)CC2	NTR1 ag 40
CCCCOC(=O)C[N+](C)(C)CCOC1CC2CCC1(C)C2(C)C (stereo unspecified)	none
CC(C)C(NS(=O)(=O)c1cccs1)C(=O)N1CCC(C(N)=O)CC1 (stereo unspecified)	none
CC1=C(C(=O)OCC(C)C)C2(O)C(=O)c3ccccc3C2(O)N1 (stereo unspecified)	none
COc1ccc(/C=c2\s/c(=C/C(=O)c3ccc(C)cc3)[nH]c2=O)cc1OC	CRFR2-BP ag 182.4
COC(=O)c1sc(NC(=S)NC(=O)c2cccc(C)c2)nc1C	CRFR2-BP ag 65
COc1ccc(NC(=O)CCN2CCCCC2)cc1	none
O=C1N/C(=C/c2ccc(N3CCOCC3)o2)C(=O)N1c1ccccc1	CRFBP-R2 block 56 (no result: NTR1 ag)
COc1ccc(-n2cnnc2SCC(=O)NC2CCCc3ccccc32)cc1 (stereo unspecified)	none
c1ccc2c(c1)OCCOCCOCCOCCOc1ccccc1OCCOCCOCCO2	CRFBP-R2 block 50
O=C(NC1CCCC1)C1CCC(CNS(=O)(=O)c2ccc(F)cc2)CC1 (stereo unspecified)	CRFBP-R2 block 89
COc1cc(/C=C(\C#N)C(=O)N2CCOCC2)cc(Br)c1O	none
Cc1cc(=O)oc2c1ccc1oc(/C(=N/O)c3ccccc3)c(C)c12	CRFBP-R2 block 118
O=C(Cn1c(NCCCO)nc2ccccc21)c1ccc(F)cc1	none
COc1cccc2c(=O)n(CC(=O)N3CCc4ccccc43)ccc12	CRFR2-BP ag 71.9
COc1ccc(-c2csc(-c3ccc(C(=O)O)cc3)n2)cc1	none
COc1ccccc1-c1csc(-n2ncc(C#N)c2N)n1	none (no result: CRFBP-R2 block, CRFR2-BP ag)
O=C(NC1CCCCC1)C(c1cccnc1)N(CCc1ccccc1)C(=O)Cc1cccs1 (stereo unspecified)	none
Cc1cccc2cc(/C=N/NC(=O)c3ccncc3)c(Cl)nc12	none
CCc1ccc(NCCC(=O)c2ccc(Br)cc2)cc1	V-ATPase pH 14.8
O=C(NC12CC3CC(CC(C3)C1)C2)C1CCCN1C(=O)Nc1ccccc1 (stereo unspecified)	none
COC(=O)C(NC(=O)c1ccc(F)cc1)(Nc1ncc(S(=O)(=O)c2ccc([N+](=O)[O-])cc2)s1)C(F)(F)F (stereo unspecified)	CRFBP-R2 block 58.2
Cc1c(C(=O)C(=O)N2CCN(Cc3ccc4c(c3)OCO4)CC2)c2ccccc2n1C	none
O=C(Nc1ncc(S(=O)(=O)c2ccc([N+](=O)[O-])cc2)s1)c1ccccc1F	CRFR2-BP ag 56.9
Cc1ccc(S(=O)(=O)Nc2ccccc2F)cc1C(=O)NNC(=O)c1ccccc1O	none
CNC(=O)COC(=O)c1cc(-c2ccccc2)nn1-c1ccccc1	none
CCOc1ccc(NC(=S)Nc2ccc(OC)cc2)cc1	none
O=C(O)c1ccc2c(=O)n(-c3ccc(F)cc3)c(=S)[nH]c2c1	V-ATPase pH 13.3
CC1CCc2c(C(=O)Nc3ccccn3)csc2C1 (stereo unspecified)	CRFBP-R2 block 57.3
CCOC(=O)Nc1cc2c(cc1[N+](=O)[O-])-c1ccccc1C2=O	none (no result: NTR1 ag)
COc1ccc(N2CCN(C(=O)c3csc4ccccc34)CC2)cc1	CRFBP-R2 block 119.3
CCC(C)(C)n1nnnc1C(c1cccc(C#N)c1)N1CCN(c2cccc(C)c2C)CC1 (stereo unspecified)	CRFBP-R2 block 50.9
O=C(NCCCO)C(=O)Nc1cc2c3c(c1)CCN3C(=O)CC2	CRFBP-R2 block 78.0
Cc1ncn(C23CC4CC(CC(C4)C2)C3)n1	CRFBP-R2 block 58
COc1ccc(C(=O)/C=C/c2ccccc2)c(OC)c1	none
CCC1(CC)NC(=O)N(CC(=O)OCC(=O)Nc2ncc(Cl)cc2Cl)C1=O	none
O=C(CCc1nnc2ccc(NCc3ccco3)nn12)N1CCN(c2ccccc2F)CC1	CRFBP-R2 block 52
COC(=O)Cn1c(O)c(N=NC(=O)CNC(=O)c2ccc3c(c2)OCCO3)c2ccccc21	none
CCc1ccccc1N1C(=O)C2CC(C)=C(C)CC2C1=O (stereo unspecified)	CRFBP-R2 block 50.2
O=C(C[C@H]1C[C@@H]2c3cc(NS(=O)(=O)c4ccccc4)ccc3O[C@@H]2[C@H](CO)O1)N1CCOCC1	CRFBP-R2 block 52 (no result: NTR1 ag)
COc1cc(/C=C2\SC(=Nc3ccccc3)NC2=O)cc(Cl)c1O	CRFR2-BP ag 213
CCCCCCN1C[C@@H](O)[C@H](n2cc(COC(=O)c3ccccc3)nn2)C[C@@H]1c1ccccc1	none (no result: NTR1 ag)
